Source: PubChem
hcDAF12 agonist: H. contortus DAF-12 nuclear receptor activators, primary screen, cell-based, luminescence, HEK293, lit1-tk-luc reporter; HEK293 hcDAF-12 lit1-tk-luc reporter; 0% DMSO, 100% Δ7-dafachronic acid; activation, % at 6.8 µM; actives 1.4% (n = 370,000); AID 652067, 2013;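 active = activation above the mean of all tested compounds plus 3 SD, cut at about 5.5% in these data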;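 also: 100% = response to 3 µM Δ7-dafachronic acid high control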
hgDAF12 agonist: H. glycines DAF-12 receptor agonists, primary screen, cell-based, luminescence, HEK293, GAL4 fusion, UAS-luciferase. AID 687014, 2013. actives 1.8% (n = 370,000). HEK293 GAL4-hgDAF12 UAS-luciferase reporter, agonist luminescence; normalized to butyrate control. Nuclear hormone receptor DAF-12 (Heterodera glycines), GAL4 fusion. activation, % at 6.8 µM;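 active = activation above a cutoff set at the mean of all screened compounds plus 3 SD, cut at about 10% in these data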;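 also: 0% = DMSO wells and 100% = sodium butyrate wells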
ssDAF12 agonist: S. stercoralis DAF-12 nuclear receptor activators, primary screen, cell-based, luminescence, HEK293, GRIP1 co-expression, lit1-tk-luc; Nuclear hormone receptor DAF-12 (Strongyloides stercoralis); actives 1% (n = 370,000); AID 652126, 2013; HEK293 ssDAF-12/GRIP1 lit1-tk-luc reporter; % of 3 µM dafachronic acid response; activation, % at 6.8 µM;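 active = activation above the mean over all tested compounds plus 3 SD, cut at about 0.9% in these data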;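 also: 0% = DMSO-only wells and 100% = 3 µM delta7-dafachronic acid wells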
SMARCA2 activ: SMARCA2 (BRM) function activators, primary screen, cell-based, luminescence, high throughput; MG213 cells, MMTV-luciferase reporter, dexamethasone, overnight; activation, % at 9.1 µM; actives 1% (n = 370,000); AID 652017, 2013; in the data active = activation above about 7.8%;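 also: 0% = vehicle wells and 100% = reference activator wells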
DAX1 inh: DAX1 (NR0B1) inhibitors on StAR promoter, primary screen, cell-based, luminescence, SF-1 (NR5A1), full-length DAX-1 | HEK293T StAR-luciferase reporter, SF-1/DAX-1 repression relief | inhibition, % at 6.8 µM | actives 1.1% (n = 370,000) | AID 652010, 2013;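 active = inhibition above the mean over all tested compounds plus 3 SD, cut at about 3.6% in these data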;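 also: 0% = DAX-1 cells with DMSO and 100% = cells lacking DAX-1 with DMSO; higher inhibition means more luminescence from relief of DAX-1 repression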
SMARCA2 conf: SMARCA2 (BRM) function activators, confirmation, cell-based, luminescence, triplicate | shares compounds with SMARCA2 activ | MG213 cells, MMTV-luciferase with dexamethasone, overnight; MG213 cells expressing E1A, Rb sequestered; DMSO wells 0%, reference activator 100% | activation, % at 9.1 µM | actives 30% (n = 3,500) | AID 652260, 2013;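 active = activation above its plate's cutoff, the mean activation of tested wells plus 3 SD, cut at about 7.9% in these data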
VP16 Luc act: GAL4-VP16 luciferase reporter activation, counter-screen for SMARCA2 (BRM) activator project, cell-based, pG5luc, luminescence, high throughput; shares compounds with SMARCA2 activ; HEK293 GAL4-VP16 pG5luc reporter; scaled: DMSO wells 0%, SAHA wells 100%; activation, % at 9.1 µM; actives 41% (n = 3,500);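 active = activation above the solvent-only control well mean plus 3 SD, averaged across control plates, cut at about 5.2% in these data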
* = called active by the depositor. Only some compounds are listed: those with a hit (about 4.2% of all), similar ones and a draw of the others.

What do the screens show for `COC(=O)C[C@H]1CC[C@@H]2[C@H](COc3ccc(NS(C)(=O)=O)cc3C(=O)N2C)O1`?
hcDAF12 agonist: -3; hgDAF12 agonist: -1; ssDAF12 agonist: -1; SMARCA2 activ: -2; DAX1 inh: 0

How did Cc1cccc(C)c1NC(=O)C1c2ccccc2OCC(=O)N1Cc1ccco1 (stereo unspecified) do in these assays?
hcDAF12 agonist: 2; hgDAF12 agonist: 0; ssDAF12 agonist: 0; SMARCA2 activ: -3; DAX1 inh: -1

How did Cc1nc2ccc(NC(=O)c3cc(Cl)ccc3F)cc2c(=O)[nH]1 do in these assays?
hcDAF12 agonist: -2; hgDAF12 agonist: 9; ssDAF12 agonist: -1; SMARCA2 activ: 8; DAX1 inh: 1

Results for O=C(NN=C1C2CC3CC(C2)CC1C3)c1ccccc1O ?
hcDAF12 agonist: 0; hgDAF12 agonist: 0; ssDAF12 agonist: -1; SMARCA2 activ: 1; DAX1 inh: 2

What do the screens show for `C[C@H](CO)N1C[C@H](C)[C@@H](CN(C)C(=O)C2CC2)OCc2cn(nn2)CCCC1=O`?
hcDAF12 agonist: 1; hgDAF12 agonist: 2; ssDAF12 agonist: -1; SMARCA2 activ: -1; DAX1 inh: 0

Results for Cc1ccc(C(=O)CNc2cccc([N+](=O)[O-])c2)cc1 ?
hcDAF12 agonist: 3; hgDAF12 agonist: 8; ssDAF12 agonist: 0; SMARCA2 activ: 11*; DAX1 inh: 0; SMARCA2 conf: 7; VP16 Luc act: 6.3*

Results for CC1CCCCN1C(=O)c1cc(-c2ccc3c(c2)OCO3)on1 (stereo unspecified) ?
hcDAF12 agonist: 5; hgDAF12 agonist: 11*; ssDAF12 agonist: 0; SMARCA2 activ: 9.2*; DAX1 inh: 2; SMARCA2 conf: 6; VP16 Luc act: 12*

How did COc1ccc(/C=C/c2nc(S(=O)(=O)c3ccccc3)c(N(C)C)o2)cc1 do in these assays?
hcDAF12 agonist: 0; hgDAF12 agonist: 1; ssDAF12 agonist: -1; SMARCA2 activ: 9.6*; DAX1 inh: 0; SMARCA2 conf: -5; VP16 Luc act: -2

How did COc1ccc(NS(=O)(=O)/C=C/c2ccccc2)cc1 do in these assays?
hcDAF12 agonist: -1; hgDAF12 agonist: 2; ssDAF12 agonist: 0; SMARCA2 activ: 8.6*; DAX1 inh: 1; SMARCA2 conf: -2; VP16 Luc act: 2

Results for CCc1ccccc1NC(=O)C1CCC(=O)N(c2ccc(OC)cc2)C1c1ccc(OC)cc1 (stereo unspecified) ?
hcDAF12 agonist: 0; hgDAF12 agonist: 0; ssDAF12 agonist: -1; SMARCA2 activ: 9.6*; DAX1 inh: 2; SMARCA2 conf: -1; VP16 Luc act: 0

Results for Cc1cc(C)cc(NC(=S)Nc2cccc3ccccc23)c1 ?
hcDAF12 agonist: 3; hgDAF12 agonist: 2; ssDAF12 agonist: -1; SMARCA2 activ: 0; DAX1 inh: 0

What do the screens show for `O=C(CSc1ccsc1[N+](=O)[O-])NCc1ccccc1`?
hcDAF12 agonist: 6.5*; hgDAF12 agonist: 10; ssDAF12 agonist: 0.9*; SMARCA2 activ: 11*; DAX1 inh: 1; SMARCA2 conf: 7; VP16 Luc act: 3

How did CC(=O)c1cccc(NC(=O)c2ccoc2C)c1 do in these assays?
hcDAF12 agonist: -1; hgDAF12 agonist: -3; ssDAF12 agonist: -1; SMARCA2 activ: 1; DAX1 inh: 0
